Measurements taken from PubChem BioAssay AID504465 (National Center for Advancing Translational Sciences (NCATS), 2011).
The whole screen tested about 2,100 compounds, of which about 210 (10%) were called active. Another 53% or so got no clear call; they are omitted. The list shows a part of the results. Values without a mark were called inactive. Calls follow the shape of the dose curve; as a rule, active = well fitted inhibition curve with a large enough effect; inconclusive = small, poorly fitted or top-dose-only effect, or effect the other way; inactive = no such curve, though single readings can be large or run the other way.
Potency is read from the fitted curve at half-maximal effect.

Experiment: IN Cell qHTS Assay for Inhibitors of the mTORC1 Signaling Pathway in MEF (Tsc2-/-, p53-/-) Cells: Sytravon; also: nearly all actives have a fitted effect of over 60% in size;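 as to activity, negative = inhibition: plate controls were DMSO wells for no effect and 7.5 nM rapamycin full pathway inhibition for full effect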
Details: phospho-rpS6 immunofluorescence, 24 h; series mostly up to 38.3 µM; activity, negative = inhibition: at the top concentration
Summary of the method: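 Tsc2-/-, p53-/- MEFs (empty-vector) treated with compound 24 h at 37 degree Celsius, then fixed and stained for phospho-rpS6 Ser235/236 (Alexa-488) plus Hoechst. Reported as % positive cells, thresholds set against 7.5 nM rapamycin and DMSO wells.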
In the case of `CCOC(=O)c1c(NC(=O)c2ccc(S(=O)(=O)N3CCC(C)CC3)cc2)sc2c1CCN(C(C)C)C2`, the “activity, negative = inhibition” value was 6.25%.
In the case of `CCc1ccc(Sc2cc(C(=O)NCCCN3CCC(C)CC3)c3ccccc3n2)cc1`, the “activity, negative = inhibition” value was 6.25%.
In the case of `COc1ccccc1NC(=O)C1=C(C)Nc2nc(SCc3ccccc3)nn2C1c1cccs1` (stereo not given), the “activity, negative = inhibition” value was -16.2%.
With `O=C(Nc1ccc(Cl)cc1)C1CCC(CNS(=O)(=O)c2ccc(Br)s2)CC1` (stereo not given) the “activity, negative = inhibition” value was -26%.
For `CCOc1ccc(CNC(=O)CCCc2cn(C)c3ccccc23)cc1OC`, the “activity, negative = inhibition” value was 6.25%.
In the case of `COc1c(C)cc(Br)cc1C(=O)Nc1ccc(-c2nc3ncccc3o2)cc1`, the “activity, negative = inhibition” value was 3.45%.
With `CC(C)OCCCNC(=O)CCCN1C(=O)CCn2nc(-c3cccn3C)cc21` the “activity, negative = inhibition” value was -0.543%.
For `COC(=O)c1c(NC(=O)c2ccc(S(=O)(=O)N3CCCCC3)cc2)sc2c1CCN(C)C2`, the “activity, negative = inhibition” value was -14%.
In the case of `COc1ccc(NC(=O)c2nc(S(=O)(=O)Cc3ccc(C)cc3)ncc2Cl)cc1`, the Potency was 2.61 µM (active).
With `CCN(Cc1ccccc1)Cc1c(O)ccc2oc(C)c(C(=O)Nc3ccc(C)cc3C)c12` the “activity, negative = inhibition” value was -5.82%.
With `Cc1cccc(C)c1Nc1c(-c2ccsc2)nc2cccc(C)n12` the “activity, negative = inhibition” value was -13%.
In the case of `COC(=O)c1c(-c2ccc(Cl)cc2)noc1N1CCN(c2cc(C)ccc2C)CC1`, the “activity, negative = inhibition” value was 8.33%.
For `Cc1cccc(C(=O)Nc2c(-c3ccc(F)cc3)nc3ccccn23)c1`, the “activity, negative = inhibition” value was -18.2%.
For `Cc1ccc(S(=O)(=O)c2nc(-c3cccs3)oc2SCC(=O)Nc2cc(C)cc(C)c2)cc1`, the Potency was 16.5 µM (active).
In the case of `CCC1CCCCN1CCCNC(=O)c1c(C)oc2ncn(CC(C)C)c(=O)c12` (stereo not given), the “activity, negative = inhibition” value was -3.66%.
For `COc1cccc(C2CC(=O)Nc3cc4c(cc32)OCCO4)c1OC` (stereo not given), the “activity, negative = inhibition” value was -21.4%.
In the case of `CN(C)c1ccc(NC(=O)Cn2cc(S(=O)(=O)Cc3ccccc3Cl)c3ccccc32)cc1`, the Potency was 10.4 µM (active).
With `COc1ccc(OC)c2sc(N(CCCN(C)C)C(=O)c3ccco3)nc12` the Potency was 14.7 µM (active).
For `CCOc1ccc(-c2nnc(SCC(=O)Nc3cccc(OC)c3)nc2-c2ccc(OCC)cc2)cc1`, the “activity, negative = inhibition” value was 6.25%.
In the case of `Cc1ccc(Nc2nc(Nc3ccc(C)c(C)c3)nc(N3CCOCC3)n2)cc1C`, the Potency was 0.656 µM (active).
For `Cc1cccc(C)c1NC(=O)c1cc(S(=O)(=O)N2CCCc3ccccc32)ccc1F`, the “activity, negative = inhibition” value was 6.25%.
With `COc1cc2c(cc1OC)n(CC(=O)Nc1ccc(C)cc1C)c(=O)n1nc(-c3ccccc3)nc21` the “activity, negative = inhibition” value was -81.9%.
With `Cc1cc(Cl)ccc1NC(=O)CN1C(=O)C(=O)c2ccccc21` the Potency was 2.07 µM (active).
For `COc1ccc(C(=O)NCC(c2ccc(Cl)cc2)N2CCCCC2)cc1` (stereo not given), the “activity, negative = inhibition” value was -16.4%.
In the case of `CC(=O)c1ccc(N2CCN(S(=O)(=O)c3ccc(-c4coc(C)n4)cc3)CC2)cc1`, the “activity, negative = inhibition” value was -10.4%.
In the case of `COc1cc(Cl)c(C)cc1Nc1c2c(nc3ccccc13)CCC2`, the “activity, negative = inhibition” value was -95.5%.
With `COc1ccccc1CN1CCC(CNC(=O)c2cnn(-c3ccccc3Cl)c2C2CCN(C(=O)OC(C)(C)C)CC2)CC1` the “activity, negative = inhibition” value was -15.8%.
With `CCc1ccc(NC(=O)c2cc(S(=O)(=O)NC3CCCC3)ccc2F)cc1` the “activity, negative = inhibition” value was 6.25%.
With `Cc1ccccc1NC(=O)Cn1c(=O)n(-c2ccc(CC(=O)NCC3CCCO3)cc2)c(=O)c2ccccc21` (stereo not given) the “activity, negative = inhibition” value was 7.61%.
For `CCn1c(=N)n(CCOc2ccc(Br)cc2)c2ccccc21`, the Potency was 6.56 µM (active).
In the case of `COc1ccc(CNC(=O)c2c(Nc3ccccc3C)sc(C(=O)c3ccccc3)c2N)cc1`, the “activity, negative = inhibition” value was -15.4%.
In the case of `CCN(CC)CCCNC(=O)c1ccc(-c2nc(CN3CCc4ccccc43)c(C)o2)cc1`, the Potency was 13.1 µM (active).
For `CCC1CN(C(=O)NCc2cccc(OC)c2)c2cc(Cl)ccc2O1` (stereo not given), the “activity, negative = inhibition” value was -9.57%.
With `CCOC(=O)c1c(C)oc2ncnc(N3CCN(c4cccc(Cl)c4)CC3)c12` the “activity, negative = inhibition” value was -8.26%.
With `Cc1ccc(NC(=O)C(Cc2c[nH]c3ccccc23)NC(=O)OC(C)(C)C)c(C)c1` (stereo not given) the “activity, negative = inhibition” value was 30.2%.
For `CCCS(=O)(=O)c1c(S(=O)(=O)CCC)c2cc(C(C)(C)C)ccn2c1C(=O)c1ccc(OC)c(OC)c1`, the Potency was 0.147 µM (active).
For `CC[C@@H](C)[C@@H](C(=O)Nc1ccc(C)cc1)N1Cc2ccccc2C1=O`, the “activity, negative = inhibition” value was -14.1%.
With `CCc1ccc2c(c1)-c1ccccc1S(=O)(=O)N2CC(=O)N1CCC(C)CC1` the “activity, negative = inhibition” value was -6.77%.
In the case of `CCC(C(=O)Nc1cc(-c2nc3cccnc3s2)ccc1C)c1ccccc1` (stereo not given), the “activity, negative = inhibition” value was -14.5%.
In the case of `Cc1ccc(-c2cc(C(=O)N3CCN(c4ccccc4)CC3)c3ccccc3n2)cc1C`, the “activity, negative = inhibition” value was -15.7%.
With `CCOC(=O)c1cc(-c2ccccc2)n(-c2cccc(C(=O)N(C)c3ccc(C)cc3)c2)c1C` the “activity, negative = inhibition” value was 0%.
With `Cc1nnc(NC(=O)CSCc2cc(=O)c3ccccc3[nH]2)s1` the “activity, negative = inhibition” value was 14.3%.
For `CCC1(C)CC(=O)c2c(ccc3oc(C(=O)NCc4ccccc4)c(C)c23)O1` (stereo not given), the “activity, negative = inhibition” value was -8.68%.
For `CCc1cccc(NC(=O)c2oc3ccc4c(c3c2C)C(=O)CC(C)(C)O4)c1`, the “activity, negative = inhibition” value was -21.1%.
In the case of `O=C(Nc1ccc(Br)cc1)c1cc(S(=O)(=O)N2CCc3ccccc32)ccc1F`, the “activity, negative = inhibition” value was 6.25%.
For `CCc1ccc(CNC(=O)COc2cc(=O)n(CC)c3ccccc23)cc1`, the “activity, negative = inhibition” value was 8.06%.
With `Cc1nnc(SCC(=O)NCc2ccccc2F)c2nn(-c3ccc(Cl)cc3)c(C)c12` the “activity, negative = inhibition” value was 0%.
With `Fc1ccc(C(NCCc2ccccc2)c2nnc(-c3ccccc3Cl)o2)cc1` (stereo not given) the “activity, negative = inhibition” value was -3.75%.
In the case of `COc1ccc(-c2nc(SCC(=O)Nc3c(C)cc(C)cc3C)n[nH]2)cc1`, the “activity, negative = inhibition” value was -15.3%.
For `Cc1ccc(CN2C(=O)c3ccccc3Sc3ccc(C(=O)NCCCN4CCOCC4)cc32)cc1`, the Potency was 16.5 µM (active).
With `Brc1ccc(CNCCCSc2nnnn2-c2ccccc2)cc1` the “activity, negative = inhibition” value was -15.4%.
With `CC1=C(C(=O)Nc2ccc(Cl)cc2)C(c2ccccc2)n2ncc(C(=O)Nc3ccccc3)c2N1` (stereo not given) the “activity, negative = inhibition” value was -25.6%.
For `CCOc1ccccc1NC(=O)Cn1ccn(Cc2ccc(C)cc2)c(=O)c1=O`, the “activity, negative = inhibition” value was -8.7%.
With `Cc1cccc(NC(=O)c2nc(S(C)(=O)=O)ncc2Cl)c1` the Potency was 2.61 µM (active).
In the case of `CCCCOc1cccc(NC(=O)c2cccc(C(=O)Nc3cccc(OCCCC)c3)c2)c1`, the Potency was 11.7 µM (active).
In the case of `O=C(NCC1CCN(Cc2ccccc2Cl)CC1)c1cc2ccc3cccnc3c2[nH]1`, the “activity, negative = inhibition” value was -19.1%.
With `CCOC(=O)Cn1c(=O)n(C2CCCCC2)c2nc(-c3cccc(C)c3)nc(C(N)=O)c21` the “activity, negative = inhibition” value was -0.928%.
In the case of `COc1ccc(OC)c(NC(=O)Cn2c(=O)n(Cc3ccccc3)c(=O)c3ccccc32)c1`, the “activity, negative = inhibition” value was -2.9%.
With `COc1cccc(C2=CC(c3cc(Br)ccc3F)n3nnnc3N2)c1` (stereo not given) the “activity, negative = inhibition” value was 0%.
In the case of `Cc1ccc(CN2CCCn3nc(C(=O)NCc4ccccc4Cl)cc3C2=O)cc1`, the “activity, negative = inhibition” value was -6.67%.
With `CCS(=O)(=O)c1ncc(Cl)c(C(=O)N(Cc2ccccc2)Cc2ccco2)n1` the Potency was 3.69 µM (active).
With `Cc1cccc(C)c1NC(=O)Cn1c(=O)n(CCC(=O)NCc2ccccc2Cl)c(=O)c2sccc21` the “activity, negative = inhibition” value was -89.9%.
In the case of `Cc1ccc(OCC(=O)NCC2(N3CCN(C)CC3)CCCCC2)cc1C`, the “activity, negative = inhibition” value was -20.2%.
With `COC(=O)c1ccc(C2C=C(c3ccc(Cl)cc3)Nc3nc4ccccc4n32)cc1` (stereo not given) the “activity, negative = inhibition” value was 0%.
For `Cc1cccc(N2CCN(C(=O)Cn3c(=O)c4cccn4c4ccc(F)cc43)CC2C)c1` (stereo not given), the “activity, negative = inhibition” value was -19.3%.
With `O=C(Nc1ccc(Cl)cc1)c1cc(S(=O)(=O)N2CCCc3ccccc32)ccc1F` the “activity, negative = inhibition” value was 6.25%.
For `CC1=Nc2cc(C(=O)NC3CCCC3)ccc2Sc2ccc(C)cc21`, the “activity, negative = inhibition” value was -15%.
In the case of `CC(C)Oc1ccccc1-c1nc(SCC(=O)c2ccc(F)cc2)n[nH]1`, the “activity, negative = inhibition” value was -19.3%.
In the case of `Cc1cccc(Nc2ncc(NC(=O)c3cccc(F)c3)c(Nc3cccc(C)c3)n2)c1`, the “activity, negative = inhibition” value was -24.6%.
In the case of `CCN(C(=O)CN1C(=O)c2ccccc2Sc2ccc(C(=O)OC)cc21)c1cccc(C)c1`, the “activity, negative = inhibition” value was -1.6%.
